# Sampled rows, rich in hits. Any-hit rate of the full collection: about 6%.
# D1 antagonist: human D1 dopamine receptor antagonism | activity change, negative = inhibition, % at 10 µM | 360,000 tested, 3.2% active | HEK293 TREx D1 cells, calcium flux, dopamine EC80; active compounds read low | P21728; in the data active = activity change below about -30%; also: % is scaled to controls: 0 for no effect and ±100 for the full control effect
# Target sequence (P21728 whole entry, looked up): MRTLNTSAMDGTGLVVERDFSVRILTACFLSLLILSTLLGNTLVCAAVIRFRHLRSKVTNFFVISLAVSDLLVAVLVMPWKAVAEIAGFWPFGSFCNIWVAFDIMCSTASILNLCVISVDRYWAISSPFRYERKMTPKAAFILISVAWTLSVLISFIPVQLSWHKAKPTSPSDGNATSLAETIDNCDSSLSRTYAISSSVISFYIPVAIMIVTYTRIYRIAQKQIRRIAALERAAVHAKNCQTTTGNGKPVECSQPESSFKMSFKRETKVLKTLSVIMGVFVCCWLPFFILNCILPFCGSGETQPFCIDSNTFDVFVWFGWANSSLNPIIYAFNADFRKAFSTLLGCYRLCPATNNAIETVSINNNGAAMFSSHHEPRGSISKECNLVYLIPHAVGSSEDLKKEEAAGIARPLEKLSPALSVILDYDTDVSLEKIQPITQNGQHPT
#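 Tetracycline-induced HEK293 Trex D1 cells, force-coupled to calcium, dye-loaded; compounds added and read 180 s, then EC80 dopamine added and calcium flux tracked kinetically another 180 s.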
# D1 PAM: potentiators of human D1 dopamine receptor; P21728; HEK293 TREx D1 cells, calcium flux, dopamine EC20 potentiation; potentiation, % at 10 µM; 360,000 tested, 0.036% active; AID 504651; in the data active = potentiation above about 30%; also: 0% is about no effect
# DRD3 antagonist: antagonists of human D3 dopamine receptor; P35462; D3R cells, DiscoveRx beta-arrestin luminescence, antagonist mode; active compounds read low; max response, negative = inhibition, %; 360,000 tested, 2.5% active; in the data active = max response below about -50%; inconclusive = no clear call, values can overlap the other calls; also: % is scaled to controls: 0 for no effect and ±100 for the full control effect
#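 Cells plated overnight at 1500 cells/well, then exposed to library compounds with dopamine controls for 90 minutes at 37 degrees C. DiscoveRx reagent added for 30–60 minutes at room temperature; luminescence read, quantitative HTS format.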
# BCR signal inh: inhibitors of chronic active B-cell receptor signaling. 340,000 tested, 0.05% active. ABC-DLBCL IkBa-CBG/CBR reporter, luminescence ratio, 4 h. Potency, µM (highest dose often 46.1 µM), for inactives: top-dose activity change, negative = inhibition, usual class: inhibitors; active = well fitted inhibition curve with a large enough effect in the signal ratio, with a control signal flat, not every such curve was filed as active; inconclusive = small, poorly fitted or top-dose-only effect, or effect the other way, or a change in a side signal; the % refers to the signal ratio;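 also: potency is read from the fitted curve at half-maximal effect; plate controls were basal doxycycline-induced cells for no effect and cells given 10 µM MG132 for full effect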
#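 TMD8 ABC-DLBCL cells carrying doxycycline-inducible green luciferase fused to IkappaBalpha plus unfused red luciferase were exposed to compounds (up to 46 uM) for 4 hrs at 37C. Activity came from the overlap-corrected green/red luminescence ratio.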
# D3 ag: agonists of human D3 dopamine receptor; D3R DiscoveRx beta-arrestin cells, luminescence, 90 min; max activation, %; 410,000 tested, 0.58% active; AID 652048; in the data active = max activation above about 30%; also: 0% is about no effect
#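 Agonist-mode cell screen: cells plated at 1500/well and incubated overnight at 37 °C, then exposed to library compounds for 90 min at 37 °C. Detection reagent was added for 30–60 min at room temperature, and luminescence was read.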
# D1 ag: human D1 receptor agonism; P21728; 360,000 tested, 1% active; activation, % at 2 µM; HEK293 T-REx D1 cells, calcium flux, agonist mode; in the data active = activation above about 30%; also: 0% is about no effect
#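 Agonism was scored from calcium flux recorded over 180 s (1 read/s) after pintool compound addition, following a 10-cycle baseline. Cells were inducible force-coupled HEK293 TREx D1, plated overnight at 30 C and loaded with no-wash calcium dye.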
# An asterisk follows results filed as active; ? = inconclusive; . = no result shown.
SMILES,D1 antagonist,D1 PAM,DRD3 antagonist,BCR signal inh,D3 ag,D1 ag
O=C(CN1CCSC1=NCc1ccccc1)c1ccc(Cl)cc1,2,-5,-67*,0%,-15,10
CC(=O)c1c(C)[nH]c(C(=O)COC(=O)c2ccc(C)s2)c1C,.,.,38,2%,39*,.
O=C(CCCCl)Oc1ccc2cc(-c3ccc4ccccc4n3)c(=O)oc2c1,-4,-3,9,3%,5,51*
CCn1c(=N)n(CCOc2ccc(Br)cc2)c2ccccc21,-26,4,.,?,9,89*
Cc1cc(-n2c(C)nc3ccccc3c2=O)ccc1NC(=O)c1ccc([N+](=O)[O-])cc1,.,-1,.,-5%,-10,2
CN1C(=O)/C(=C/c2cccc(Cl)c2)Sc2ccc(C(=O)NCc3cccnc3)cc21,-40*,-10,3,?,-5,12
O=C1N/C(=C\c2ccc(O)cc2)C(=O)c2ccccc21,4,1,24,-18%,0,32*
COc1ccc(-c2noc(-c3ccc(N4CCCC4)c([N+](=O)[O-])c3)n2)cc1OC,-38*,-2,.,.,11,7
CC(=O)c1ccc(NC(=O)Cn2nc(C(F)(F)F)c3c2CCCC3)cc1,-1,-5,.,.,5,11
CN(C)CCOc1ccc(-c2c(-c3ccccc3)sc3ccccc23)cc1,.,.,-16,-2%,-23,.
CC(=O)c1c(C)[nH]c(C(=O)NC(C)c2ccccc2)c1C (stereo unspecified),-33*,-6,5,-10%,-3,3
O=C(c1ccc(CS(=O)(=O)c2ccc(Br)cc2)o1)N1CCCCCC1,-24,.,-3,14%,4,33*
COc1cc(C(=S)N2CCC(Cc3ccccc3)CC2)ccc1OCC(N)=O,-21,-11,-5,-16%,2,2
COc1cc(C(=O)NCC(c2cccs2)N(C)C)cc(Cl)c1OC(C)C (stereo unspecified),5,-2,-76*,-3%,-10,13
CCCn1ccc2c(OCC(=O)Nc3ccc(C(F)(F)F)cc3)cccc2c1=O,.,-5,.,17%,1,7
CCCCOC(=O)c1cccc(NC(=O)c2cc3ccccc3o2)c1,-4,-3,.,.,-13,30*
CCCC(=O)Nc1cccc(NC(=O)c2ccc(C)c([N+](=O)[O-])c2)c1,-34*,-7,-12,?,-3,-1
Cc1ccc(-c2cc(C(F)F)nc(N3CCOCC3)n2)cc1,13,1,4,4%,-2,3
COCCNC(=O)C1(C)CCCN(Cc2ccc(Cl)c(Cl)c2)C1 (stereo unspecified),.,.,-8,.,-6,.
CCOC(=O)C1=C(O)C(=O)N(c2ccc(S(N)(=O)=O)cc2)C1c1ccc(Cl)cc1 (stereo unspecified),-38*,0,0,0%,3,0
C[C@H](CO)N1C[C@H](C)[C@@H](CN(C)C(=O)Nc2ccccc2F)OCc2cnnn2CCCC1=O,.,.,33,.,2,.
Nc1c(-c2ccc(Cl)cc2)cnn1C1CCS(=O)(=O)C1 (stereo unspecified),-30*,-10,1,-29%,3,11
CC(=O)c1ccc(NC(=O)CCc2c(C)nn(-c3ccc(N4CCCCC4)nn3)c2C)cc1,-15,0,.,.,-4,0
CCOc1ccc(S(=O)(=O)N(C(C)=O)c2ccc3oc(C)c(C(=O)OC)c3c2)cc1,-9,4,.,.,1,1
S=C(NCc1ccc(Cl)cc1)Nc1ccc(Cl)cc1Cl,-21,-11,-16,?,2,19
SMILES,D1 antagonist,D1 PAM,DRD3 antagonist,BCR signal inh,D3 ag,D1 ag
CCN1C(=O)c2ccccc2S(=O)c2ccc(C(=O)NCc3ccc(OC)cc3)cc21 (stereo unspecified),12,5,-51*,0%,-7,1
COC(=O)c1ccc(C2CC(=O)Nc3c2c(C)nn3-c2nc(C)cc(C)n2)cc1 (stereo unspecified),2,2,.,.,-3,-1
Cc1ccccc1C(=O)c1cccn1CC(=O)NCCCN1CCCCC1,15,0,-21,-8%,-15,-1
CCOCCc1nn2c(=O)cc(COC(=O)C3CCCCC3)nc2s1,8,3,.,.,9,1
CC1(C(=O)NS(=O)(=O)c2ccc(F)cc2F)CCN1C(=O)CCc1ccc(Cl)cc1Cl (stereo unspecified),.,.,-7,.,-5,.
COC(=O)C[C@H]1C=C[C@@H](NC(=O)Nc2c(C)noc2C)[C@@H](CO)O1,.,.,0,.,-1,.
CCOC(=O)/C=C/C(=O)Nc1ccccc1-c1ccccc1NC(=O)/C=C/C(=O)OCC,7,3,-62*,?,-5,0
CC(=O)N1CCC(c2nc3ccccc3n2C(C)C(=O)NCc2ccccc2)CC1 (stereo unspecified),.,.,9,.,4,.
CN(C)c1ccc(NC(=O)Nc2ccc3c(c2)c(=O)n(C)n3-c2ccccc2)cc1,.,.,0,.,-5,.
CCOC(=O)c1ccc(NS(=O)(=O)c2ccc(Cl)nc2)cc1,-12,-3,.,0%,.,1
Cc1cc2nc3c(=O)n(C)c(=O)n(C)c3nc2cc1N=CN(C)C,-12,0,.,.,3,46*
COc1ccc(Nc2nc(-c3c[nH]c4ccccc34)cs2)cc1,-39*,-1,-24,?,-11,3
c1ccc(OCCN2CCN(C(c3ccccc3)c3ccccc3)CC2)cc1,15,-1,-89*,-1%,-14,7
c1ccc(-c2noc(CSc3nnnn3-c3ccccc3)n2)cc1,-43*,-5,27,?,4,13
CCOC(=O)c1cnc(Nc2nc3ccccc3o2)nc1CSc1ncccn1,.,.,-22,.,9,.
CC1(c2ccc(OC(F)F)cc2)NC(=O)N(CC(=O)Nc2ccccc2)C1=O (stereo unspecified),-59*,2,7,?,1,59*
COc1ccc(Cn2c(=O)c3ccccc3n3c(-c4ccc(C)cc4)nnc23)cc1,0,-1,.,.,-8,8
Cc1ccc(C(C)C)c(OCC(=O)Nc2ccc3c(c2)nc(CN2CCCC2)n3C)c1,-25,-15,-67*,?,-12,5
N#Cc1ccc(-c2nc3ccc(Br)cc3c(=O)n2O)cc1,6,5,31,-1%,1,3
Cc1ccccc1N1CCN(CCCCN2C(=O)C3CCCN3C2=O)CC1 (stereo unspecified),-57*,-11,-84*,0%,-14,7

# Screening results deposited in PubChem BioAssay by National Center for Advancing Translational Sciences (NCATS).
